Several values for one entry are separate records, joined by “and”; a condition that tells them apart may be missing. Identical values can stand only once. Inconclusive results are not listed. Entries that show only a call come without a potency. Activity calls are given as the source filed them. The call rests on the fitted dose curve.
Key:
[1] = Cytotoxicity counterscreen for inhibitors of SARS-CoV-2 cell entry (AID 1645845); further: nearly all actives have a fitted effect of over 50% in size
How it was run: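 HEK293-ACE2 cells (Expi293F stably expressing human ACE2) seeded overnight, then compound for 1 h plus 48 h at 37C. Viability as ATP content by luminescence; normalized to wells with cells and media-only wells.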

[2] = Primary qHTS to identify inhibitors of SARS-CoV-2 cell entry (AID 1645846); details: activity change, negative = inhibition: at 57.1 µM (top of the series) unless noted; further: nearly all actives have a fitted effect of over 45% in size
How it was run: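 Luminescence readout (Bright-Glo luciferase) 48 h after pseudoparticle addition. HEK293-ACE2 cells, 1500/well; compound pre-incubation 1 h; Normalized to spike PP and bald PP.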
Potency means the concentration at half of the fitted maximal effect.

Structure (SMILES)	Potency [1]	Potency [2]	activity change, negative = inhibition [2]	outcome [1]
Cc1cc(O)cc(C)c1Cl	inactive	inactive		
O=C(O)C(S)C(S)C(=O)O (stereo unspecified)	inactive	inactive		
CC[N+](CC)(CCNC(=O)C(=O)NCC[N+](CC)(CC)Cc1ccccc1Cl)Cc1ccccc1Cl	inactive	inactive		
CCN[C@H]1CN(CCCOC)S(=O)(=O)c2sc(S(N)(=O)=O)cc21	inactive		-6.75%	
O=C1O[C@H](CO)[C@@H](O)[C@H](O)[C@H]1O	inactive		-15.4%	
CCOC(=O)c1ccc(N)cc1	inactive	inactive		
CC(=O)[C@@]1(O)CC[C@H]2[C@@H]3C[C@H](C)C4=CC(=O)C=C[C@]4(C)[C@@]3(F)[C@@H](O)C[C@@]21C	inactive		1.04%	
O=C1c2ccccc2C(=O)c2c1ccc(O)c2O	inactive	inactive		
O=C(O)c1ccccc1Nc1cccc(C(F)(F)F)c1	inactive	inactive		
O=c1[nH]c(=O)n([C@H]2O[C@H](CO)[C@@H](O)[C@@H]2O)cc1/C=C\Br	inactive	inactive		
CCCCCCCCCCOc1cc2c(=O)c(C(=O)OCC)c[nH]c2cc1OCC			-22.6% [at 5.25 µM]	inactive [at 5.25 µM]
Cc1c(I)c(=O)n(-c2ccccc2)n1C	inactive	inactive		
O=c1cc[nH]c(=O)[nH]1	inactive		-14.8%	
CC(C)(Oc1ccc(C2CC2(Cl)Cl)cc1)C(=O)O (stereo unspecified)	inactive	inactive		
CCCCOC(=O)c1ccc(O)cc1	inactive	inactive		
Cc1cccc(C)c1NC(=O)c1cc(S(N)(=O)=O)c(Cl)cc1O	inactive		-7.8%	
CC(C)C(=O)c1c(C(C)C)nn2ccccc12	inactive	inactive		
NCCNCCNCCN	inactive		2.68%	
O=C(O)CNC(=O)c1ccccc1	inactive	inactive		
CC(=O)Nc1ccccc1	inactive		4.61%	
Nc1nc(N)nc(-c2cc(Cl)ccc2Cl)n1	inactive	inactive		
CCCNC(C)C(=O)Nc1c(C)csc1C(=O)OC (stereo unspecified)	inactive	inactive		
Clc1cccc(C(c2ccc3nc[nH]c3c2)n2ccnc2)c1 (stereo unspecified)	inactive	inactive		
CC[N+](C)(CC)CCOC(=O)C1c2ccccc2Oc2ccccc21	inactive	inactive		
Nc1ccc(C(=O)O)cc1	inactive	inactive		

Structure (SMILES)	Potency [1]	Potency [2]	activity change, negative = inhibition [2]	outcome [1]
Nc1nc(Cl)nc2c1ncn2[C@@H]1O[C@H](CO)[C@@H](O)[C@@H]1F	inactive	22.4 µM (active)		
COCCCOc1ccnc(CS(=O)c2nc3ccccc3[nH]2)c1C (stereo unspecified)	inactive		1.47%	
CC(C)(C)NCC(O)COc1ccccc1OCC1CCCO1 (stereo unspecified)	inactive		4.08%	
O=C(O)[C@@H](O)[C@H](O)[C@H](O)[C@@H](O)C(=O)O	inactive		-0.518%	
NC(=O)NC1NC(=O)NC1=O (stereo unspecified)	inactive	inactive		
O=C(O)/C=C(\CC(=O)O)C(=O)O	inactive		0.545%	
O=c1[nH]c(=O)n([C@H]2C[C@H](O)[C@@H](CO)O2)cc1I	inactive	15.8 µM (active)		
NS(=O)(=O)c1cc(-c2nn[nH]n2)c(NCc2cccs2)cc1Cl	inactive		-3.88%	
CC(=O)N(c1onc(C)c1C)S(=O)(=O)c1ccc(N)cc1	inactive	inactive		
Cc1ncc(CO)c(CO)c1O	inactive		-1.83%	
O=c1[nH]c(=O)n([C@H]2C[C@H](O)[C@@H](CO)O2)cc1F	inactive		-90.3% and -94.8%	
Cc1nnc(SCC2=C(C(=O)O)N3C(=O)[C@@H](NC(=O)Cn4cnnn4)[C@H]3SC2)s1	inactive	inactive		
CCO[C@H](Cc1ccc(OCCc2ccc(OS(C)(=O)=O)cc2)cc1)C(=O)O	inactive	inactive		
CC(=O)NCc1c(I)c(NC(C)=O)c(I)c(C(=O)O)c1I	inactive	inactive		
NC(CS)C(=O)O (stereo unspecified)	inactive		-4.89%	
NC(=O)NC1N=C([O][Al])NC1=O (stereo unspecified)	inactive		-0.751%	
c1ccc2c(CC3=NCCN3)cccc2c1	inactive		0.334%	
CC(=O)O[C@@H]1CC2C3CCc4cc(OC(=O)c5ccccc5)ccc4C3CCC2(C)[C@H]1OC(C)=O (stereo partly specified)	inactive		4.28%	
Cc1ccc(-c2ncc(Cl)cc2-c2ccc(S(C)(=O)=O)cc2)cn1	inactive	inactive		
CC(C)c1ccc2oc3nc(N)c(C(=O)O)cc3c(=O)c2c1	10 µM (active)	inactive		
CCCCC(CC)CNC(=O)CC(C)OC(=O)CCC(=O)O (stereo unspecified)	inactive	inactive		
COc1cc2c3cc1Oc1cc(ccc1O)C[C@@H]1c4c(cc(OC)c(O)c4Oc4ccc(cc4)C[C@@H]3N(C)CC2)CC[N+]1(C)C	inactive	inactive		
CC(C(=O)O)c1cccc(Oc2ccccc2)c1 (stereo unspecified)	inactive		-1.5%	
CC(CN(C)C)C(C)(O)Cc1ccc(Cl)cc1 (stereo unspecified)	inactive		0.771%	
CC(C(=O)O)c1ccc2c(c1)CC(=O)c1ccccc1S2 (stereo unspecified)	inactive	inactive		

Structure (SMILES)	Potency [1]	Potency [2]	activity change, negative = inhibition [2]	outcome [1]
CCn1ccc(NS(=O)(=O)c2ccc(N)cc2)nc1=O	inactive	inactive		
CCO/C([O-])=N/c1c[n+](N2CCOCC2)no1	inactive	inactive		
C[C@@H]1C[C@H]2[C@@H]3C[C@H](F)C4=CC(=O)C=C[C@]4(C)[C@@]3(F)[C@@H](O)C[C@]2(C)[C@@]1(O)C(=O)CO	inactive	inactive		
CC(=O)OCC[N+](C)(C)C	inactive		3.83%	
CC(C(=O)O)c1ccc(/C=C2\CCCCC2=O)cc1 (stereo unspecified)	inactive	inactive		
Nc1nc(=O)n([C@@H]2CS[C@H](CO)O2)cc1F	inactive		-20.7%	
CNC[C@H](O)[C@@H](O)[C@H](O)[C@H](O)CO	inactive		-19.7%	
CC(=O)[C@H]1CC[C@H]2[C@@H]3C=CC4=CC(=O)CC[C@@]4(C)[C@@H]3CC[C@]12C	inactive		-10.8%	
O=C(O)c1cc(N=Nc2ccc(O)c(C(=O)O)c2)ccc1O	inactive		-12.7%	
O=[N+]([O-])c1cncn1CCN1CCOCC1	inactive		-6.13%	
CCOc1ccc(NC(=O)CC(C)O)cc1 (stereo unspecified)	inactive		-25.9%	
NC(=O)c1ccccc1O	inactive		1.57%	
NCCCCCC(=O)O	inactive		-19.8% and -25.5%	
CC(=O)O[C@]1(C(C)=O)CC[C@H]2[C@@H]3C[C@H](C)C4=CC(=O)CC[C@]4(C)[C@H]3CC[C@@]21C	inactive		-11.3%	
Nc1ccc(C(=O)Oc2ccccc2)c(O)c1	inactive	inactive		
COc1ccc(C(=O)c2ccccc2O)c(O)c1	inactive	inactive		
O=C(O)c1ccccc1S	inactive	inactive		
O=C1CC[C@H](C(=O)N2CCCCC2)N1	inactive		2.86%	
CCN1CC(CCN2CCOCC2)C(c2ccccc2)(c2ccccc2)C1=O (stereo unspecified)	inactive		-22.6%	
Cc1ccc(Cl)c(Nc2ccccc2C(=O)O)c1Cl	inactive		-1.76%	
CCCCCCCCCCCCSCCOCCO	inactive	inactive		
CO/N=C(\C(=O)N[C@@H]1C(=O)N2C(C(=O)O)=C(C[N+]3(C)CCCC3)CS[C@H]12)c1csc(N)n1	inactive		-9.52%	
COc1ccc2c(c1)c(CC(=O)OC/C=C(\C)CC/C=C(\C)CCC=C(C)C)c(C)n2C(=O)c1ccc(Cl)cc1	inactive	inactive		
C#C[C@]1(O)CC[C@H]2[C@@H]3CCc4cc(OC5CCCC5)ccc4[C@H]3CC[C@@]21C	inactive		-15.1%	
Cc1c(NC(=O)c2cccnc2)c(=O)n(-c2ccccc2)n1C	inactive	inactive		

Structure (SMILES)	Potency [1]	Potency [2]	activity change, negative = inhibition [2]	outcome [1]
C[C@H]1C[C@@H]2[C@H]([C@@H](O)C[C@@]3(C)[C@H]2CC[C@]3(O)C(=O)CO)[C@@]2(C)C=CC(=O)C=C12	inactive	inactive		
Cc1nnc(NS(=O)(=O)c2ccc(N)cc2)s1	inactive		4.32% and -12.1%	
Clc1cccc(Cl)c1NC1=NCCN1	inactive	inactive		
O=C(c1ccccc1)c1ccccc1	inactive	inactive		
CC(C)(C)NC[C@H](O)COc1nsnc1N1CCOCC1	inactive		-5.6%	
NC(=O)c1cc[n+](CC2=C(C(=O)[O-])N3C(=O)[C@@H](NC(=O)Cc4cccs4)[C@H]3SC2)cc1	inactive	inactive		
NC(=O)c1ncn([C@@H]2O[C@H](CO)[C@@H](O)[C@H]2O)c1O	inactive	inactive		
CCOc1cc(CC(=O)N[C@@H](CC(C)C)c2ccccc2N2CCCCC2)ccc1C(=O)O	inactive		-13.4%	
O=C(C1CCCCC1)N1CC(=O)N2CCCc3ccccc3C2C1 (stereo unspecified)	inactive		0.685%	
COc1ccc2cc([C@H](C)C(=O)O)ccc2c1	inactive	inactive		
CC(C)(S)[C@@H](N)C(=O)O			2.83% [at 5.25 µM]	inactive [at 5.25 µM]
CC(=O)N(CC(O)CO)c1c(I)c(C(=O)NCC(O)CO)c(I)c(C(=O)NCC(O)CO)c1I (stereo unspecified)	inactive	inactive		
COC(=O)[C@@H]1[C@H]2C[C@H]3c4[nH]c5ccccc5c4CCN3C[C@@H]2CC[C@@H]1O	inactive	inactive	-32.5%	
CC(C)(Sc1cc(C(C)(C)C)c(O)c(C(C)(C)C)c1)Sc1cc(C(C)(C)C)c(O)c(C(C)(C)C)c1	inactive	inactive		
O=C(O)c1cccnc1	inactive	inactive	-20.2% [at 114 µM]	
COc1ccc(C(=O)CC(=O)c2ccc(C(C)(C)C)cc2)cc1	inactive	inactive	-3.57%	
C#CCN[C@@H]1CCc2ccccc21	inactive	inactive	-2.27%	
COc1ccc2cccc(CCNC(C)=O)c2c1	inactive	inactive	-31%	
Nc1ncnc2c1ncn2[C@@H]1O[C@H](CO)[C@@H](O)[C@H]1O	inactive	inactive	-8.35%	
Cc1cnc(NC(=O)C2=C(O)c3ccccc3S(=O)(=O)N2C)s1	inactive	inactive	-28.9%	
Clc1ccc2nsnc2c1NC1=NCCN1	inactive	inactive	-13.9%	
Nc1cc(C(Cl)=C(Cl)Cl)c(S(N)(=O)=O)cc1S(N)(=O)=O	inactive	inactive	-25%	
CNC[C@H](O)c1cccc(O)c1	inactive	inactive	1.11%	

Source: PubChem BioAssay (NCATS)
